Measured values as given in PubChem BioAssay AID684 (PCMD, 2007).
Out of some 62,000 compounds screened, about 95 (0.2%) were called active. The sample holds actives, similar compounds and a random draw of the others, so the mix is not that of the screen. No stated cut-off is given here; in the data, active means inhibition above about 20% (passing the limit was not always enough); inactive means the rest.

Target: Coagulation factor XII (Homo sapiens) (UniProt P00748)
Assay: blockers of FXIIa protease activity – biochemical, pooled compound mixtures, fluorogenic substrate, primary screen (AID 684);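 further: 0% = enzyme without compound and 100% = no enzyme blank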
Conditions: purified FXIIa, at 5 µM, stronger effect = higher value

Coagulation factor XII (Homo sapiens), sequence (P00748 20-372 limits assumed): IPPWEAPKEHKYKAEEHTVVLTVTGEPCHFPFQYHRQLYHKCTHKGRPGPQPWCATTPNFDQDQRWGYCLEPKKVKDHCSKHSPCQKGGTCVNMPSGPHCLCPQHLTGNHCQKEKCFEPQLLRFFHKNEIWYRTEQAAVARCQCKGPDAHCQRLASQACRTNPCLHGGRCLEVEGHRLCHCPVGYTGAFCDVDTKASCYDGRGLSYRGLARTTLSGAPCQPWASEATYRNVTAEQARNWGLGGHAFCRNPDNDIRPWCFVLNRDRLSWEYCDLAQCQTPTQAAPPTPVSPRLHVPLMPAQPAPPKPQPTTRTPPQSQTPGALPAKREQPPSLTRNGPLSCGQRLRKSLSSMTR
Coagulation factor XII (Homo sapiens), sequence (P00748 373-615 limits assumed): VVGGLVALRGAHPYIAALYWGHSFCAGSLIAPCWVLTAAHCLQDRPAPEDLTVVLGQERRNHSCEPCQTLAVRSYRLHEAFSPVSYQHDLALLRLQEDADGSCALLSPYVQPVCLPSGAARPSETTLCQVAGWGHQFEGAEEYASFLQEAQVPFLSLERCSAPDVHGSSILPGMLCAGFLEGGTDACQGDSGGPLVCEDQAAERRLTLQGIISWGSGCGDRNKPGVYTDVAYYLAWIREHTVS

inhibition, inactive:
C=CCn1c(COc2ccccc2F)nnc1SCC(=O)N1CC(=O)Nc2ccccc21 1.16%
C=CCNC(=O)CSc1nc2sc(C)c(C)c2c(=O)[nH]1 7.21%
CCOC(=O)c1cc2c(n(-c3ccc(C)cc3)c1=O)CCCC2=O 6.98%
Cc1cccc(C(=O)Nc2ccc(CC(=O)O)cc2)c1 3.19%
CCCn1c(SCC(=O)N2CCc3ccccc32)nnc1-c1ccncc1 -0.835%
CCCC(C)n1[nH]c(=O)c2c(C)cc(C)nc21 (stereo not given) 3.26%
COCCNC(=O)c1ccccc1-c1nc(-c2ccccc2Cl)no1 6.16%
CCOC(=O)Cc1c(C)nc2c(C#N)c(C)nn2c1C -16%
COc1cc(OC)c(C(=O)Nc2ccc(N(C)C)cc2)cc1OC 6.85%
CC(=O)NS(=O)(=O)c1ccccc1 7.57%
O=C1CC(N2CCN(C(c3ccccc3)c3ccccc3)CC2)C(=O)N1 (stereo not given) 1.87%
Cc1cc(N(C)C)cc(C)[n+]1[O-] -12%
CCC1CCCCN1CCNS(=O)(=O)c1ccc2c(c1)CCN2C(C)=O (stereo not given) -15.6%
CCOC(=O)N1CCN(CC(=O)c2c(C)[nH]c3ccccc23)CC1 8.99%
Cc1ccn2cc(-c3nonc3C)cc2c1 9.55%
CCCn1c(SCC(N)=O)nnc1C(C)C -14.3%
CCOC(=O)CCC(=O)OCC(=O)NC(C)C1CC2CCC1C2 (stereo not given) 20.1%
CCN(CC)c1ccc2cc(C(=O)O)c(=O)oc2c1 -2.87%
CCN1C(=O)/C(=C\N2CCN(c3ccccc3)CC2)SC1=S 4.83%
CCC(=O)N1CCN=C1SCc1ccc(F)cc1 11.4%
CCc1nnc(NS(=O)(=O)c2ccc(NS(=O)(=O)c3ccccc3)cc2)s1 -2.69%
COCCNC(=O)COc1ccc(C)c(C)c1 1.93%
CCCCn1c(=S)[nH]c2ncccc2c1=O 4.05%
CCCn1nnc2sc3c(c2c1=O)CCC(C)C3 (stereo not given) 1.96%
CCCn1c(C(O)c2ccc(OCC)cc2)nc2ccccc21 (stereo not given) 4.63%
CC(Sc1sc(=S)sc1SC(C)C(=O)O)C(=O)O (stereo not given) 0.39%
CCOC(=O)N1CCN(C(=O)Cc2ccc(-n3c(=S)[nH]c4ccccc4c3=O)cc2)CC1 7.08%
CC(=O)Nc1ccn(Cc2c(F)cccc2Cl)n1 1.78%
CCN1CCN(c2c(Cl)cccc2NC(=O)c2ccc(Br)o2)CC1 10.2%
c1csc(CN2CCN(Cc3cccs3)C2c2cccs2)c1 -13.3%
Cc1ccc2c(c1)C(O)(CC(=O)c1cccnc1)C(=O)N2 (stereo not given) 10.7%
Cc1noc(C)c1C(=O)NC(C)c1ccc2c(c1)OCO2 (stereo not given) 4.17%
C/C(=C\C(=O)c1ccccc1)Nc1cccc(O)c1 2.12%
COc1ccc(-n2ncc3c(N4CCCc5ccccc54)ncnc32)cc1 -15%
OCCNCCCCOc1ccccc1F -11.6%
CC(=O)Oc1ccc2c(C)c(CC(C)O)c(=O)oc2c1 (stereo not given) 9.88%
CC(=O)Oc1ccc(C)cc1N1C(=O)c2ccc(C(=O)O)cc2C1=O 9.34%
CC1CCC(NC(=O)c2ccc(N3CCCC3=O)cc2)CC1 (stereo not given) -12.2%
Cc1csc(NC(=O)CN2CCCCCC2)n1 7.17%
Cc1cc(C)c(C#N)c(SCS(=O)c2ccc(C(C)(C)C)cc2)n1 (stereo not given) 4.64%
COC(=O)CSc1nc(C2CC2)nc2ccccc12 -5.91%
O=C(CN1CCOCC1)Nc1cc(Cl)ccc1Cl 17.8%
Cc1cc(=O)n2nc(N3CCCC3C(=O)NCCCN3CC(C)CC(C)C3)sc2n1 (stereo not given) -7.38%
COc1cccc(NC(=O)c2ccccc2SC)c1 -1.39%
Cc1nn(-c2cc(Cl)ccc2N)c(=O)c2ccccc12 4.62%
Cc1ccc(C(c2sc3nc(C)nn3c2O)N2CCN(c3ccc(F)cc3)CC2)cc1 (stereo not given) 3.33%
CCn1c(SCC(=O)Nc2ccc3c(c2)OCCO3)nc2c(c1=O)SC(C)C2 (stereo not given) 11.3%
c1c2c(cc3sc(N4CCCCC4)nc13)OCCO2 -2.49%
CC(C)CCNc1nc(N2CCCC2)c2c(c1C#N)CCN(C)C2 -51.8%
CCOC(=O)c1sc(NC(=S)n2cc(C)cn2)c(C(=O)OCC)c1C 7.4%
CCOC(=O)C1CCN(C(=O)CC2C(=O)N(Cc3ccccc3)C(C)c3nc4ccccc4n32)CC1 (stereo not given) 4.71%
CSc1ccc(NC(=O)N2CC(C)OC(C)C2)cc1 (stereo not given) 7.45%
CCOc1ccc(CCNC(=O)C2CCN(c3ccc(N4CCOCC4)nn3)CC2)cc1OCC -15.4%
CCN(CC)P(=O)(C(NC(=O)OC)C(F)(F)C(F)(F)C(F)(F)C(F)F)N(CC)CC (stereo not given) 0.97%
O=C(NCc1cccnc1)c1ccc(CS(=O)(=O)c2ccc(Br)cc2)o1 -21.3%
O=C(Nc1c(Cl)cccc1Cl)C1CCC1 -1.33%
COc1ccccc1NC(=O)c1ccc(C)s1 -2.31%
C=CCn1c(CSc2nc3ccccc3s2)nnc1SCC(=O)NCc1ccco1 -0.43%
CC/C(=N\O)C(C)(C)/[N+]([O-])=C/c1ccc(Br)cc1 8.49%
Cc1ccc(S(=O)(=O)C2(S(=O)(=O)c3ccc(C)cc3)CCCC2)cc1 5.75%
CCCC1CC(C)(C(=O)Cn2[nH]c(=O)ccc2=O)OC1=O (stereo not given) -1.01%
C=CCNC(=O)CCCC(=O)NCC=C 0.65%
CCOCC(=O)NCc1ccc2c(c1)cc(C)n2C 5.58%

inhibition, active:
Cc1ccc(-n2ncc3c(=O)[nH]cnc32)c(C)c1 20.5%
CCN1C(=O)/C(=C\N2CCN(c3cccc(Cl)c3)CC2)SC1=S 20.4%
